The results in this text go back to PMC7862700, “An all-to-all approach to the identification of sequence-specific readers for epigenetic DNA modifications on cytosine”.

What all share (assay): DAPPL (digital affinity profiling via proximity ligation, sequencing); 10 mM Tris-HCl pH 7.5, 50 mM NaCl, 1 mM DTT, 4% glycerol, room temperature, 30 min; GST-TFs on glutathione beads, 16-mer random dsDNA library, 0.1% formaldehyde crosslink after washing; high values mean tight binding
In one experiment the target is T1, FEV (Homo sapiens, UniProt Q99581 1-238).
T1 sequence: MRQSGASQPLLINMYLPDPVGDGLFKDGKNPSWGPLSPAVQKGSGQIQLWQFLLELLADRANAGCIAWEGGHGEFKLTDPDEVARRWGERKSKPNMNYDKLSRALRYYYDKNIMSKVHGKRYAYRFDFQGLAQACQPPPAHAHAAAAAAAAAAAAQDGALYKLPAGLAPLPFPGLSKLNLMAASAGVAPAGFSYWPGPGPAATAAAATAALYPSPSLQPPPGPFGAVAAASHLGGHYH
The settings on record: protein: recombinant; tags: N-terminal GST; dsDNA, one strand shown. A digest of the protocol: (§1)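 Yeast served to express human transcription factors as GST fusions, which were then captured on glutathione beads and labelled with DNA barcodes. Pooled with a tag-only sample, they were incubated with 200 nmole of a 16-mer random double-stranded DNA library for 30 min at room temperature in Tris/NaCl/DTT/glycerol buffer, washed, crosslinked with 0.1% formaldehyde, ligated by proximity, amplified by PCR and sequenced. Dividing each hexamer's read frequency for a factor by its frequency for the tag-only sample gives the binding signal.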

The next experiment concerns the target ETV5 (Homo sapiens, UniProt P41161 1-510). The settings on record: protein: recombinant; tags: N-terminal GST; dsDNA, one strand shown. Summed up: as §1
Another experiment has as its target HSF1 (Homo sapiens, UniProt Q00613 1-529). Conditions: protein: recombinant; tags: N-terminal GST; chain copies: 3; dsDNA, one strand shown. A digest of the protocol: as §1
For another experiment, the target named is T2, SPIC (Homo sapiens, UniProt Q8N5J4 1-248).
T2 sequence: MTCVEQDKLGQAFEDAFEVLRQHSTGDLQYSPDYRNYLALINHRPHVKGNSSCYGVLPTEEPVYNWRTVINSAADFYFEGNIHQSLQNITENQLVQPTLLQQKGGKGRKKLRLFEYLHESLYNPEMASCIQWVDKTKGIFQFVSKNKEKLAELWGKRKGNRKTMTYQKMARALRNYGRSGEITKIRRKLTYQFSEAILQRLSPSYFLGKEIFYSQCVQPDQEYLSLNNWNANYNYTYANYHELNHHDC
Conditions: protein: recombinant; tags: N-terminal GST; dsDNA, one strand shown. A digest of the protocol:
as §1

Another experiment has as its target ELF4 (Homo sapiens, UniProt Q99607 1-663). The settings on record: protein: recombinant; tags: N-terminal GST; dsDNA, one strand shown. Summed up:
as §1

The next experiment addresses T3, ELK4 (Homo sapiens, UniProt P28324-2 1-405).
T3 sequence: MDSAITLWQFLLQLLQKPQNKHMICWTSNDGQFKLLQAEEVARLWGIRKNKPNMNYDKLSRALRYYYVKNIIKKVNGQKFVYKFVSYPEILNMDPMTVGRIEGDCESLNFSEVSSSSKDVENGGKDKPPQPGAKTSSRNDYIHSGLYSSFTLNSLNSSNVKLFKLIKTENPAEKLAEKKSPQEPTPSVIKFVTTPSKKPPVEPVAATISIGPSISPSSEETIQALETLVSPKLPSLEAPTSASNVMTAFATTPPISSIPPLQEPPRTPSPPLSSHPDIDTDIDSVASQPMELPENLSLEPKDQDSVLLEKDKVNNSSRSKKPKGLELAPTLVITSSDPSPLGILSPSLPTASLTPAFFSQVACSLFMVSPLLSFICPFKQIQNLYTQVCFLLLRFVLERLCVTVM
Conditions: protein: recombinant; tags: N-terminal GST; dsDNA, one strand shown. Summed up: as §1

A further experiment concerns the target T4, ETV2 (Homo sapiens, UniProt O00321 1-342).
T4 sequence: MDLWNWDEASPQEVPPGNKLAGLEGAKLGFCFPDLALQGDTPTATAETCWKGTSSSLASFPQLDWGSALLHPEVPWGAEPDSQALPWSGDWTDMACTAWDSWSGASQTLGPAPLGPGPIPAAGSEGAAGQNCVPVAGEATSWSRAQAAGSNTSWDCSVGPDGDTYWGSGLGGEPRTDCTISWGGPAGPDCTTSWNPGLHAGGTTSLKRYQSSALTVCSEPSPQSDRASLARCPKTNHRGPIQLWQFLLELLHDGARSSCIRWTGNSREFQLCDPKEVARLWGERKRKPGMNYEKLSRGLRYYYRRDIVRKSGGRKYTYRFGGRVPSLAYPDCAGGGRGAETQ
The settings on record: protein: recombinant; tags: N-terminal GST; dsDNA, one strand shown. A digest of the protocol:
as §1

The next experiment addresses T5, ELF3 (Homo sapiens, UniProt P78545 1-371).
T5 sequence: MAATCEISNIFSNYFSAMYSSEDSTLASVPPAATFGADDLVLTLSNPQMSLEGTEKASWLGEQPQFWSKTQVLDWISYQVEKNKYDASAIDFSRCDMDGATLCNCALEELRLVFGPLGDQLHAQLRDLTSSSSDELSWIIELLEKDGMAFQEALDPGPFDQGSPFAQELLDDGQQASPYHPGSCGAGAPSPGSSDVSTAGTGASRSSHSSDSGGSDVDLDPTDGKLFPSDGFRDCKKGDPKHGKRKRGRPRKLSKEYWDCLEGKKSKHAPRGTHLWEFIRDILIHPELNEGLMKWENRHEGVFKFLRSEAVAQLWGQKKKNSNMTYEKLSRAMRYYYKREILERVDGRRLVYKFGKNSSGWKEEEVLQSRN
Conditions: protein: recombinant; tags: N-terminal GST; dsDNA, one strand shown. Summed up:
as §1

Another experiment addresses CRX (Homo sapiens, UniProt O43186 1-299). Conditions: protein: recombinant; tags: N-terminal GST; dsDNA, one strand shown. A digest of the protocol:
as §1

The next experiment deals with ETV1 (Homo sapiens, UniProt P50549 1-477). Conditions: protein: recombinant; tags: N-terminal GST; dsDNA, one strand shown. A digest of the protocol:
as §1

Another experiment addresses T6, ERF (Homo sapiens, UniProt P50548 1-548).
T6 sequence: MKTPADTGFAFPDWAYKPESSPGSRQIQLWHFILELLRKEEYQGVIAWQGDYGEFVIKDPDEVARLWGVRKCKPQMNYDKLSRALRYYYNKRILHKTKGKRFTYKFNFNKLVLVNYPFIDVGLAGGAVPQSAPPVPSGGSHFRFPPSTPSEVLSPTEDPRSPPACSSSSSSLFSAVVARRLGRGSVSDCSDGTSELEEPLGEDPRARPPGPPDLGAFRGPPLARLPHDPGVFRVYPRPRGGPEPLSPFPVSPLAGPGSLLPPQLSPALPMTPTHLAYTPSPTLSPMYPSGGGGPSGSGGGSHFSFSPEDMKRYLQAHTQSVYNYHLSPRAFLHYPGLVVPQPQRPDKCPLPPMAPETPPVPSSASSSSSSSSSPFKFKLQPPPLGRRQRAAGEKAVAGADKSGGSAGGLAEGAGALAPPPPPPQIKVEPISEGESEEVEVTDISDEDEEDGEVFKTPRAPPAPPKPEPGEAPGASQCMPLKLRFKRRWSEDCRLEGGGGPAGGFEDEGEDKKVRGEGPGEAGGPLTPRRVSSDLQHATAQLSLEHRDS
Conditions: protein: recombinant; tags: N-terminal GST; dsDNA, one strand shown. A digest of the protocol: as §1

A further experiment deals with T7, ETV3L (Homo sapiens, UniProt Q6ZN32 1-361).
T7 sequence: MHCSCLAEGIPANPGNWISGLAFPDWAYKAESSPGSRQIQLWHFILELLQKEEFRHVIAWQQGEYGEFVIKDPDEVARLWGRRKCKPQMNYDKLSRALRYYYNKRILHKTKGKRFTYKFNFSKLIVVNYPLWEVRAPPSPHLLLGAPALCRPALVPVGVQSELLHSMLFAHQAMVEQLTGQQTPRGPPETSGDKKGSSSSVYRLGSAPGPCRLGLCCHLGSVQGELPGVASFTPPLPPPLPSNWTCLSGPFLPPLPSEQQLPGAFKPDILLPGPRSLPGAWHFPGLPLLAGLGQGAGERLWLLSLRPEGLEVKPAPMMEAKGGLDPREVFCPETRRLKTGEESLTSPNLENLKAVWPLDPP
The settings on record: protein: recombinant; tags: N-terminal GST; dsDNA, one strand shown. A digest of the protocol: as §1

In the next experiment the target is T8, ETS2 (Homo sapiens, UniProt P15036 1-469).
T8 sequence: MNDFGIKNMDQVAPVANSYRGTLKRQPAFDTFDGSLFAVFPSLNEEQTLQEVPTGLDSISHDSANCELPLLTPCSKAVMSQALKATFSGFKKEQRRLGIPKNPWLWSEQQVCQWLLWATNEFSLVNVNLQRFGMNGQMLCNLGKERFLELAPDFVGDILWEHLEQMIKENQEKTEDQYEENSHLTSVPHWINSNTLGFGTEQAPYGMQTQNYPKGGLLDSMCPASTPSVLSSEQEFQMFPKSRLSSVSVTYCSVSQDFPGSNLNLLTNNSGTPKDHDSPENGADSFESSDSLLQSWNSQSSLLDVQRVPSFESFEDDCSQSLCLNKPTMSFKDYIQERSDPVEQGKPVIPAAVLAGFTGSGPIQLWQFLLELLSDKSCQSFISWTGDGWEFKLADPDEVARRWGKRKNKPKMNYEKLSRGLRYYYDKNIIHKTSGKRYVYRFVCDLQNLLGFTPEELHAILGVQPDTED
The settings on record: protein: recombinant; tags: N-terminal GST; dsDNA, one strand shown. A digest of the protocol:
as §1

A further experiment deals with T9, SPDEF (Homo sapiens, UniProt O95238 1-335).
T9 sequence: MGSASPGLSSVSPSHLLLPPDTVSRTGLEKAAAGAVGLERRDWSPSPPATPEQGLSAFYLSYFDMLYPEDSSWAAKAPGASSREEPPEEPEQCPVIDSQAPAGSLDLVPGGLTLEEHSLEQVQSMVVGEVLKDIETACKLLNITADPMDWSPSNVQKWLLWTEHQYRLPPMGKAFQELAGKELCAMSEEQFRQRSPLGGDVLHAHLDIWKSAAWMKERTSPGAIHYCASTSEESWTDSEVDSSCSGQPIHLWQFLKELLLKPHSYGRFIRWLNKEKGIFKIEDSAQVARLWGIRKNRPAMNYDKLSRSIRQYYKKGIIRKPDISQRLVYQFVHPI
The settings on record: protein: recombinant; tags: N-terminal GST; dsDNA, one strand shown. A digest of the protocol: as §1

Another experiment concerns the target T10, ETV7 (Homo sapiens, UniProt Q9Y603 1-341).
T10 sequence: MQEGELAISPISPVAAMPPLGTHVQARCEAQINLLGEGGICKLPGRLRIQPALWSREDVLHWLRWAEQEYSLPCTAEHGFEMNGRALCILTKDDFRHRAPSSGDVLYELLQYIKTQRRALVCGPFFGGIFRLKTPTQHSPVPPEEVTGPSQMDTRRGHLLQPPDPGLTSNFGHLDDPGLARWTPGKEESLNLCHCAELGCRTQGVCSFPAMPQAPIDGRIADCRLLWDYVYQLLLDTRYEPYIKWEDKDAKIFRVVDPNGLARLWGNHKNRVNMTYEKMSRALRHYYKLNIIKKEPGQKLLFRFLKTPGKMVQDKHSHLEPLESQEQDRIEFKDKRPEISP
The settings on record: protein: recombinant; tags: N-terminal GST; dsDNA, one strand shown. Summed up:
as §1

The target in the next experiment is T11, ELF5 (Homo sapiens, UniProt Q9UKW6-2 1-255).
T11 sequence: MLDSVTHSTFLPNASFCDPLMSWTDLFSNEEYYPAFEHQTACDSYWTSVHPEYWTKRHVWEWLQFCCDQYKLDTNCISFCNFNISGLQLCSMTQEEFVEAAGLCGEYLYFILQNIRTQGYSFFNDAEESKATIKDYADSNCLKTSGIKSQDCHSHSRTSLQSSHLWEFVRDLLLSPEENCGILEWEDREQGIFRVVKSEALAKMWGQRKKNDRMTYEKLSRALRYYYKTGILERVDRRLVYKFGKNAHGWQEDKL
Conditions: protein: recombinant; tags: N-terminal GST; dsDNA, one strand shown. Summed up: as §1

The target of a further experiment is T12, ETV3 (Homo sapiens, UniProt P41162-2 1-143).
T12 sequence: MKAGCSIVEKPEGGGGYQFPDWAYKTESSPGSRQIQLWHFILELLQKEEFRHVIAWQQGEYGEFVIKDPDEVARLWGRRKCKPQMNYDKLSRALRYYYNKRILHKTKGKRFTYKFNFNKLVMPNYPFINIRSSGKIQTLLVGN
The settings on record: protein: recombinant; tags: N-terminal GST; dsDNA, one strand shown. Summed up:
as §1

Another experiment concerns the target ETV6 (Homo sapiens, UniProt P41212 1-452). The settings on record: protein: recombinant; tags: N-terminal GST; dsDNA, one strand shown. Summed up: as §1

Chain of ETV5 (P41161 whole entry): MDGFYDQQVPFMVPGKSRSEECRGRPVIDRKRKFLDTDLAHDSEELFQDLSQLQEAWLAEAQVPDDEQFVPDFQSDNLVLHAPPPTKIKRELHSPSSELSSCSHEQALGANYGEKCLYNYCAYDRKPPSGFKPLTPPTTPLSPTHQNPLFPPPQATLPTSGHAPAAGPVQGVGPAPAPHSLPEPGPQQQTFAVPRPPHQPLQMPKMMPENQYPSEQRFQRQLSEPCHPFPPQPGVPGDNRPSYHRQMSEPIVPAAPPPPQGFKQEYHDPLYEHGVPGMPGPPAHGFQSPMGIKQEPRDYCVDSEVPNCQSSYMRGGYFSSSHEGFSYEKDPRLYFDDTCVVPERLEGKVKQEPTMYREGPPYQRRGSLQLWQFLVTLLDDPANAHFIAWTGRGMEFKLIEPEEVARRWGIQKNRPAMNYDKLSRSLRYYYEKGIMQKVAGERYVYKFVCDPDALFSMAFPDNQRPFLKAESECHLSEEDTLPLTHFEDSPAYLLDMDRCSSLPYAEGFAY
Chain of ETV6 (P41212 whole entry): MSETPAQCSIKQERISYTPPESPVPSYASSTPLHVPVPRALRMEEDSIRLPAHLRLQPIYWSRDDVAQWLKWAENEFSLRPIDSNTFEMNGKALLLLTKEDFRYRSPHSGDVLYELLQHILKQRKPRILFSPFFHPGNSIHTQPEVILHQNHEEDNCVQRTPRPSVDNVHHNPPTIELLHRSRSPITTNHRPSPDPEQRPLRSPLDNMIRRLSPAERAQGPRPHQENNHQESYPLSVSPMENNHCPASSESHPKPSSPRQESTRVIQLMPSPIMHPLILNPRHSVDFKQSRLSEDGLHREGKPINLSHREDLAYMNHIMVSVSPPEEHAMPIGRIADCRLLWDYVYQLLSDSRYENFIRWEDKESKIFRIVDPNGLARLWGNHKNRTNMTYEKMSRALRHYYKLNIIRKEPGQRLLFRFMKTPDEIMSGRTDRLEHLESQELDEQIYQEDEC
Chain of HSF1 (Q00613 whole entry): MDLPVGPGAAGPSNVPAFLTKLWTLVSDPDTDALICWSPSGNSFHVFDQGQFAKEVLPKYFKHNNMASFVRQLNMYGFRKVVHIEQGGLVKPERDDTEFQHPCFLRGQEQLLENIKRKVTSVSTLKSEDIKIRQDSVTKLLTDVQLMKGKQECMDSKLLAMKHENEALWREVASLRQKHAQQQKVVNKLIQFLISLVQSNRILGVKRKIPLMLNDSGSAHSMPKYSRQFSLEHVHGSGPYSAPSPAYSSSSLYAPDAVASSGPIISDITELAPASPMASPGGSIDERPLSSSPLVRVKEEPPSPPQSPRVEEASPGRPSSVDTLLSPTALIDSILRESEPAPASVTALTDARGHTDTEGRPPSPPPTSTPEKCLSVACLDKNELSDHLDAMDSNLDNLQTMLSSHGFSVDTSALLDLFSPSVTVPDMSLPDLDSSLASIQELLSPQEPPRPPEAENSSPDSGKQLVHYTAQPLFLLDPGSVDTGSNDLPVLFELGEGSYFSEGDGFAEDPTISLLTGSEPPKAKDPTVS
Chain of CRX (O43186 whole entry): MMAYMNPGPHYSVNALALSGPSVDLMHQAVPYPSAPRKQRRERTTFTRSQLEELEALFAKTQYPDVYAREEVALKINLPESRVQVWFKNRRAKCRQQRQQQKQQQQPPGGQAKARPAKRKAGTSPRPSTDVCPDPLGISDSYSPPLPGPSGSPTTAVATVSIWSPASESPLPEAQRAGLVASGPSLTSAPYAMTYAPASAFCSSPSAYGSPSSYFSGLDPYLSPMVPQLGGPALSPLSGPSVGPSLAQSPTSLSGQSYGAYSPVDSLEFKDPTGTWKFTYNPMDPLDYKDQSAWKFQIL
Chain of ELF4 (Q99607 whole entry): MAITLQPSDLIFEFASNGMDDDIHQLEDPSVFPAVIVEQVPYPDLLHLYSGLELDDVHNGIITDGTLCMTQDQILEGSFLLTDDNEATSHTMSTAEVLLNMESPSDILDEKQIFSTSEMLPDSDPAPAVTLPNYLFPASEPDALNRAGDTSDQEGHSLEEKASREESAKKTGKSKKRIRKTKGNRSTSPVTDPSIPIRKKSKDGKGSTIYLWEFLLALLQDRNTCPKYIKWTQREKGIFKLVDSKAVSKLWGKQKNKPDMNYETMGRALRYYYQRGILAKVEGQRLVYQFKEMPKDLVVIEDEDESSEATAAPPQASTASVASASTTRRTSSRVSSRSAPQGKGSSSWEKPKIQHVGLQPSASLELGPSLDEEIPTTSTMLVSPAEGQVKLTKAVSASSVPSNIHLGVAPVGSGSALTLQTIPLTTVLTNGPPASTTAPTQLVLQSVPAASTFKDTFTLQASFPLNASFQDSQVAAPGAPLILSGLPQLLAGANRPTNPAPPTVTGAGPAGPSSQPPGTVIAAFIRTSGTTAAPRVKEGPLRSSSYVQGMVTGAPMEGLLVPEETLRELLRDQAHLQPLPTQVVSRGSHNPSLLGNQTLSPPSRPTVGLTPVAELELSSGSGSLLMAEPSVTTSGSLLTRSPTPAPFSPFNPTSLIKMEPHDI
Chain of ETV1 (P50549 whole entry): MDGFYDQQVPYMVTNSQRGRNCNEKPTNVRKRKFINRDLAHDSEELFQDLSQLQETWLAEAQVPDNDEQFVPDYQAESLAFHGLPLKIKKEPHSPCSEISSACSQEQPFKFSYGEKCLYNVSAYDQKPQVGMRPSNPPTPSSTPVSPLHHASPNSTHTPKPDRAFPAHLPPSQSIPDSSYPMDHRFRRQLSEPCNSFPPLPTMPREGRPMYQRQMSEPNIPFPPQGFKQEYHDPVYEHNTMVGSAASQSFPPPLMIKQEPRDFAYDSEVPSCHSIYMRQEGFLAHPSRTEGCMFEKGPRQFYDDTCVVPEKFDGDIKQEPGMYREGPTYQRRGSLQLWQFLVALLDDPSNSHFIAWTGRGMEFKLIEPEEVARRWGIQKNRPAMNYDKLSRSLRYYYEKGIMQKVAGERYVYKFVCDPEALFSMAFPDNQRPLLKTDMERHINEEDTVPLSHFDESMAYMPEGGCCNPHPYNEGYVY

As for CTTAAA, the binding signal in the experiment with FEV is 1.21 fold enrichment (6-mer frequency, TF over GST control); with ETV5, 1.21 fold enrichment (6-mer frequency, TF over GST control); in the experiment with HSF1, 1.65 fold enrichment (6-mer frequency, TF over GST control); with SPIC, 1.21 fold enrichment (6-mer frequency, TF over GST control); with ELF4 it was 1.12 fold enrichment (6-mer frequency, TF over GST control); in the experiment with ELK4, 1.11 fold enrichment (6-mer frequency, TF over GST control). The binding signal with ETV2 is 1.1 fold enrichment (6-mer frequency, TF over GST control); with ELF3, 1.2 fold enrichment (6-mer frequency, TF over GST control); in the experiment with CRX, 2.38 fold enrichment (6-mer frequency, TF over GST control); with ETV1 it was 1.25 fold enrichment (6-mer frequency, TF over GST control); with ERF, 1.17 fold enrichment (6-mer frequency, TF over GST control); in the experiment with ETV3L it was 1.3 fold enrichment (6-mer frequency, TF over GST control). Further, the binding signal is 1.28 fold enrichment (6-mer frequency, TF over GST control) with ETS2; 1.27 fold enrichment (6-mer frequency, TF over GST control) with SPDEF; 1.19 fold enrichment (6-mer frequency, TF over GST control) with ETV7; 1.16 fold enrichment (6-mer frequency, TF over GST control) with ELF5; 1.22 fold enrichment (6-mer frequency, TF over GST control) with ETV3; 1.26 fold enrichment (6-mer frequency, TF over GST control) with ETV6.
